Source: PubChem BioAssay (National Center for Advancing Translational Sciences (NCATS))
KinaseGlo FLuc = blocks Kinase-Glo luciferase, a counter-screen artifact; Q27757; Kinase-Glo luciferase, ATP luminescence, 8 min; Potency, µM (highest dose often 38.3 µM), inactives show top-dose activity change, negative = inhibition, hits mostly inhibitors; 200,000 compounds, 0.28% hits; AID 1379; note: % is set by controls: 0 for no effect and ±100 for the full control effect; nearly all actives have a fitted effect of over 60% in size
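Recombinant Kinase-Glo luciferase, 10 uM ATP (linear range), luciferin; imidazole pH 7.2 / KCl / MgCl2 / Tween / BSA buffer; 8 min RT; luminescence.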
NPC1 promoter act = activates the NPC1 promoter; Huh7 NPC1 promoter luciferase reporter, 24 h; Potency, µM (series often up to 9.22 µM), for the others: at the top dose activation, hits mostly activators; 320,000 compounds, 2.4% hits; AID 485313; note: % of control where 0% means no effect; nearly all actives have a fitted effect of over 60% in size
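Cells: Huh7 expressing luciferase under the NPC1 promoter, 1500/well. Seeded 2 h, compound added, incubated 24 h at 37 °C. Luciferase reagent, 10 min ambient, then luminescence.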
FLuc modulator = inhibits or activates purified firefly luciferase, miR-21 counter-screen. 360,000 compounds, 6.9% hits. Potency, µM (top dose mostly 57.5 µM), inactives show top-dose activity change, negative = inhibition, most hits filed as inhibitors. purified FLuc, Km substrates, luminescence inhibition;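 note: plate controls were vehicle for no effect and reference inhibitor for full effect; nearly all actives have a fitted effect of over 55% in size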
Target sequence (P08659 whole entry, looked up): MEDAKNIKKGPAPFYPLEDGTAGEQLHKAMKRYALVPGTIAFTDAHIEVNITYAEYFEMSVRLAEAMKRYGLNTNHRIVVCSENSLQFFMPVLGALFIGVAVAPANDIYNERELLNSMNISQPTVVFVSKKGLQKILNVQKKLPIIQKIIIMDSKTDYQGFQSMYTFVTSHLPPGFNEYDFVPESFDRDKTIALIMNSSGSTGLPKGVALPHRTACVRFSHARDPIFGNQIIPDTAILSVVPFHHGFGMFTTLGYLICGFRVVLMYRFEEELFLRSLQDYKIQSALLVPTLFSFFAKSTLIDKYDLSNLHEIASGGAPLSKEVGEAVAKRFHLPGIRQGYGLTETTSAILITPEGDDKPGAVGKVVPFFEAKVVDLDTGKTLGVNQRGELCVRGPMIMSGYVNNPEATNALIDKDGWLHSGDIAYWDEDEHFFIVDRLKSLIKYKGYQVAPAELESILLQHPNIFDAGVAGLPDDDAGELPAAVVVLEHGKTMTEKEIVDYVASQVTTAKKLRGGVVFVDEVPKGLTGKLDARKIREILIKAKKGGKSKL
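Purified P. pyralis luciferase, 10 nM final, with Km-level 10 uM D-luciferin and 10 uM ATP in 50 mM Tris acetate pH 7.5, 10 mM Mg acetate, 0.01% Tween-20, 0.05% BSA; 6-point qHTS titration about 60 µM downward; luminescence read.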
SMN2 splice enh = SMN2 splice variant enhancement. HEK293 SMN2-luciferase splicing reporter, luminescence, 30-36 h. Potency, µM (titrated, usually from 46.1 µM), without a hit: top-dose activity change, positive = activation, usual class: activators. 210,000 compounds, 2.8% hits. AID 1458; note: % of control where 0% means no effect; nearly all actives have a fitted effect of over 55% in size
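HEK293 cells carry an SMN2 […]–luciferase reporter in which exon 7 inclusion puts luciferase in frame. Cells were plated 10-12 h before compound addition, then incubated 30-36 h at 37C. ONE-Glo luminescence was read; sodium butyrate at 4.5 mM final served as control.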
Rab9 promoter act = activators of Rab9 promoter; Huh7 Rab9 promoter-luciferase reporter, luminescence, 24 h; Potency, µM (series often up to 9.22 µM), inactives show top-dose activation, negative = inhibition, most hits filed as activators; 320,000 compounds, 2.8% hits; AID 485297; note: % of control where 0% means no effect; nearly all actives have a fitted effect of over 60% in size
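Luciferase signal after 10 min detection reagent at ambient indicates Rab9 promoter upregulation; stably transfected Huh7 cells were treated 24 h with compound in DMSO at 37 °C, 5% CO2.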
ELG1 genotox = induces genotoxicity in HEK293T cells with luciferase-tagged ELG1; HEK293T ELG1-luciferase reporter, luminescence, 16 h; 330,000 compounds, 1.3% hits; Potency, µM (top dose mostly 46 µM), without a hit: at the top dose activity change, positive = activation, most hits filed as activators; note: % of control where 0% means no effect; nearly all actives have a fitted effect of over 60% in size
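Step 1: seed 2,000 HEK293T ELG1-luciferase cells per well. Step 2: add compound or DMSO, incubate 16 hr at 37 °C. Step 3: ONE-Glo, 30 min at room temperature, read luminescence.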
An asterisk follows results filed as active; u = inconclusive; x = no result shown; ! = a repeat was not active; [ ] = another dose, or the depositor's remark. Shown are actives, neighbours in structure and some others; about 7.5% of the full set was active somewhere. Calls come from the whole dose curve; as a rule, active = well fitted curve in the direction sought with a large enough effect; inconclusive = small, poorly fitted or top-dose-only effect, or another doubt; inactive = no such curve, though single readings can be large; an effect the other way counts as inactive or inconclusive. Potency is the fitted concentration of half-maximal effect.

SMILES | KinaseGlo FLuc | NPC1 promoter act | FLuc modulator | SMN2 splice enh | Rab9 promoter act | ELG1 genotox
COc1cc(OC)cc(-c2nc(-c3ccccc3)no2)c1 | 3% | u | -14%[2.3 µM] | 22µM* | u | u
Cc1cccc(NC(=O)Cc2nc(-c3c[nH]c(C(=O)N4CCCC4)c3)cs2)c1 | x | 0% | -15% | x | -4% | -9%
CCOc1cc(/C=N/NC(=O)COc2ccc(C)cc2)ccc1OC(=O)c1cccs1 | -1% | 1% | 5% | 1% | 5% | 4%
O=C(Nc1ccc2c(c1)CCC2)C1CCCN(c2ncccn2)C1 (stereo unspecified) | -4% | 4µM* | 5.4µM* | 13µM* | u | u
O/N=C/c1ccc(OCc2ccccc2)c(Br)c1 | 0% | 19% | 7.6µM* | 16µM* | 3.2µM* | 15µM*
Cc1cc(C)n2cc(CSCc3ccco3)nc2n1 | 4% | -2% | 1% | 2% | 2% | 5%
CSc1ccccc1NC(=O)c1cc(C(C)C)on1 | -8% | u | 21µM* | 18% | u | 12µM*
COc1cc(C=C2C(=O)c3ccccc3C2=O)ccc1O | x | 1% | 3µM* | x | -7% | 2%
O=C(/C=C/c1ccc(-c2ccccc2[N+](=O)[O-])o1)c1ccc(Br)cc1 | 4% | 19% | u | -13% | 3% | 5%
CCN1CCN(C(=O)/C=C/c2ccc(C)cc2)CC1 | x | 11% | -8% | x | 16% | 15%
CCOc1ccc2nc(NC(=O)Cn3[nH]c(=O)c4ccccc4c3=O)sc2c1 | x | u | 15µM* | x | u | u
O=C(CSc1nnc(SCc2ccccc2)s1)N/N=C/C=C/c1ccccc1[N+](=O)[O-] | -1% | -6% | 24µM* | 7% | -3% | 0%
COc1cccc(C(=O)OCC(=O)NCCNC(=O)COC(=O)c2cccc(OC)c2OC)c1OC | x | 0% | -1% | x | 0% | -1%
O=C(NC1CCCCC1)c1cc(-c2ccco2)on1 | x | 2.5µM* | 6µM* | x | 1.6µM* | u
S=c1[nH]nc(Cc2ccc(Cl)cc2)o1 | x | -5% | -15% | x | -2% | 0%
COc1ccc(N=C2C(=Nc3ccc(OC)cc3)N(c3ccc(N(C)C)cc3)C(=S)N2c2ccc(OC)cc2)cc1 | -3% | -2% | 1% | 3% | -3% | 10%
COc1ccc(/C=C/C2=NN(C)C(=O)CC2)cc1 | u | 2µM* | 11µM* | 11µM* | 2.8µM* | u
CCCc1cc(=O)n2[nH]c(-c3ccc(Cl)cc3)cc2n1 | x | u | 15µM* | x | 2.8µM* | u
O=C(CSc1ccccc1)Nc1ccccc1C(=O)O | 11% | x | 21µM* | 1% | x | x
O=C(CCCc1ccccc1)Nc1ccc2c(c1)OCCO2 | 1% | 0.5µM* | 2.1µM* | 6.3µM* | 0.45µM* | 2.1µM*
CCn1cc(S(=O)(=O)c2ccc(C)cc2)c(=O)c2cc(F)c(N3CCCCCC3)cc21 | x | x | 4% | x | x | x
CC(=O)c1ccc(NC(=O)c2cc3nc4c(c(C(F)(F)F)n3n2)CCCC4)cc1 | 2% | 23% | u | 20% | u | 11%
Cc1cc(C)nc(Nc2n[nH]c(-c3ccccc3C)n2)n1 | -6% | 2µM* | 9.5µM* | 11µM* | 1.8µM* | 21µM*
CCOC(=O)c1cnc(-n2nc(C)cc2C)nc1N(C)C | u | u | 5.4µM* | u | 4.5µM* | u
COc1ccc(Cn2c(SCc3ccc(C(=O)NCc4cccs4)cc3)nc3ccncc32)cc1 | x | x | -12% | 15% | x | x
SMILES | KinaseGlo FLuc | NPC1 promoter act | FLuc modulator | SMN2 splice enh | Rab9 promoter act | ELG1 genotox
COc1cccc(C(=O)Nc2ccc(C)cc2)c1 | -15% | 1.4µM* | 6µM* | 11µM* | 1µM* | 1.8µM*
CCCCOc1ccc(CSc2nncn2N)cc1 | -5% | u | u | 26% | u | u
CCc1cc(C(=O)Nc2ccc(C)cc2Br)cs1 | -1% | 21% | 5.4µM* | 16µM* | u | u
O=C1c2ccccc2C(=O)c2c(O)ccc(O)c21 | 1% | x | x | -3% | x | x
COc1cccc(CC(NC(C)=O)C(=O)NC2CCN(C(=O)c3ccc(Cl)cc3)CC2)c1OC (stereo unspecified) | x | -2% | 0% | x | -1% | 2%
COc1cc(SC)ccc1C(=O)Nc1ccccn1 | x | 0.79µM* | 0.48µM* | x | 0.79µM* | u
O=[N+]([O-])c1cc(Cl)cc(/C=N/Nc2nc3ccccc3s2)c1O | -7% | -2% | u | x | -7% | 0%
CCCCCCC[C@@H](C/C=C/CCC(=O)N(C)C/C(=C/Cl)C/C(=C\C(=O)N1CC(OC)=CC1=O)OC)OC | x | x | x | x | x | 2.1µM*
CN(CC(=O)OCC(=O)NCC(F)(F)F)S(=O)(=O)c1ccc(Cl)cc1 | -1% | -8% | 2% | -11% | -1% | 0%
Cc1ccc(C)c(N2N=C(C(=O)OCC(=O)N(C)c3ccccc3)CCC2=O)c1 | x | -1% | 3% | x | -2% | 1%
CCc1ccccc1NC(=O)CN(Cc1ccccc1)S(=O)(=O)c1ccc2nc(C)sc2c1 | x | x | 2% | x | x | x
CCOc1ccc(C2NC(=O)C(C#N)=C(S)N2c2ccc(OC)cc2)cc1OC (stereo unspecified) | 0% | 3% | 21µM* | -6% | 3% | 1%
COc1ccccc1/C=C(\C#N)C(=O)c1cccn1C | x | -5% | 11µM* | x | 2% | 0%
Cc1ccccc1-c1nc(C(N)=O)c2c(n1)n(-c1ccc3c(c1)OCO3)c(=O)n2C | x | x | 5% | 11% | x | x
Cc1ccc(Cl)cc1N1CCN(C(c2ccc(F)cc2)c2nnc(-c3ccccc3)o2)CC1 (stereo unspecified) | x | x | -17% | -24% | x | x
COc1ccc(C(=O)CC(=O)c2ccccc2O)cc1 | x | u | 12µM* | x | 25% | u
O=C(Nc1ccc(Cl)cc1)N1CCOC12CCC1(CC2)OCCO1 | -1% | 3% | 17µM* | 8% | 16% | -1%
O=C(Nc1nc(-c2cccs2)c(-c2ccccc2)s1)c1ccco1 | -3% | -8% | -3% | -9% | 5% | 4%
COc1cccc(/C=N/Nc2ncnc3scc(-c4ccccc4)c23)c1O | 0% | -9% | 21µM* | -75% | -26% | -3%
O=C(Nc1cnc2ccccc2c1)N1CCOCC1 | 8% | u | u | u | 25% | u
COc1ccccc1-c1noc(-c2cccs2)n1 | -7% | 1.6µM* | 7.6µM* | 11µM* | 2.2µM* | u
CC(/C=N/NC(=O)c1cc(C(C)C)[nH]n1)=C\c1ccccc1 | 1% | 3% | u | 9% | 8% | -6%
CCCCn1c(C(C)NC(=O)c2ccccc2)nc2ccccc21 (stereo unspecified) | x | x | -6% | 6% | x | x
COc1ccc(-n2nc([N+](=O)[O-])c(=NCCc3cccc(C)c3)n2O)cc1 | x | u | -8% | x | 2.2µM* | -3%
CC1(C)CC(=O)C2=C(C1)NC(=S)C(C#N)C21CCCCC1 (stereo unspecified) | x | -1% | -17% | x | -2% | -3%
Cc1ccc(-n2ncc3c2CC(C)(C)CC3NC(=O)CCc2cccnc2)cc1 (stereo unspecified) | x | -3% | -2% | x | -16% | -4%
